# Source: PubChem BioAssay
# D2 PAM-1: Beta-Arrestin HTS for Positive Allosteric Modulators of the Human D2 Dopamine Receptor: Potentiators | D(2) dopamine receptor (Homo sapiens), P14416 | DiscoveRx D2 beta-arrestin cells, luminescence, 90 min; 100% = 57 uM dopamine signal | potentiation, % (no concentration beside the values) | actives 0.23% (n = 360,000) | AID 624464, 2012; in the data active means potentiation above about 50%; inconclusive means mostly about 30% to 49%
# Target sequence (P14416 whole entry, looked up): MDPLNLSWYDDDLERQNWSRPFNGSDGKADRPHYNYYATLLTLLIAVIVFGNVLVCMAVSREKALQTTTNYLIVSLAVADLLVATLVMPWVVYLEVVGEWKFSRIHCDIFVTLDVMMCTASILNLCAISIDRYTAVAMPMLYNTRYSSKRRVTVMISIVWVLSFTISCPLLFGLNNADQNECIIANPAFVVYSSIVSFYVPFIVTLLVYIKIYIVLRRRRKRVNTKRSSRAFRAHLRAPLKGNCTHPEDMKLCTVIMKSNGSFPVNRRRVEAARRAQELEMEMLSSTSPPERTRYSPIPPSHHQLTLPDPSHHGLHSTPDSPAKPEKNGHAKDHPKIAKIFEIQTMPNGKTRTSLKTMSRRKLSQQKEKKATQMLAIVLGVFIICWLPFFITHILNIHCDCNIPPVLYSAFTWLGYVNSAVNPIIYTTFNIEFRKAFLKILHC
#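 PathHunter D2 cells, attached overnight at 37 deg C, received compound in DMSO plus dopamine at EC20 (50 nM final) for 90 min at 37 deg C. Beta-arrestin recruitment was read as luminescence after 1 h with detection reagent at ambient temperature.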
# D2 ag-1: HTS Assay for Allosteric Agonists of the Human D2 Dopamine Receptor: Primary Screen for Agonists; D(2) dopamine receptor (Homo sapiens), P14416; HEK293 T-REx D2 cells, calcium flux agonist mode; activation, % at 2 µM; actives 0.53% (n = 340,000); AID 485358, 2010;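 active means activation over 3 SD above normal in the single-dose calcium agonist read, cut at about 30% in these data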; further: 0% is about no effect
#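 Tetracycline-induced HEK293 T-REx cells with force-coupled D2 receptor, plated overnight at 30 C, loaded with no-wash calcium dye. After a 10 s baseline, compound was pin-added and calcium flux read kinetically for 180 s; calcium rises flagged agonists.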
# D2 antag: HTS Assay for Allosteric Antagonists of the Human D2 Dopamine Receptor: Primary Screen for Antagonists; D(2) dopamine receptor (Homo sapiens), P14416; HEK293 TREx D2 cells, calcium flux, dopamine EC80; inhibition, % at 10 µM; actives 2% (n = 340,000); in the data active means inhibition above about 30%; inactive means below that, where a call was filed; further: 0% is about no effect
#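 Measurement of antagonist activity uses fluorescent calcium dye in inducible HEK293 T-REx D2 cells: 10 s baseline, compound addition with 180 s read, EC80 dopamine addition with a further 180 s read.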
# D2 PAM-2: HTS Assay for Positive Allosteric Modulators of the Human D2 Dopamine Receptor: Primary Screen for Potentiators | potentiation, % at 10 µM | HEK293 T-REx D2, calcium flux, EC20 dopamine potentiation | actives 0.34% (n = 340,000) | AID 485347, 2010;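 active means potentiation over 3 SD above the plate norm, cut at about 30% in these data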; further: 0% is about no effect
#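 Calcium flux readout, no-wash dye, 1 read/s. Inducible HEK293 Trex D2 line, overnight 30 C. Compound alone 180 s (agonist flags), then EC20 dopamine, another 180 s to score potentiation.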
# D2 ag-2: Beta-Arrestin HTS for Positive Allosteric Modulators of the Human D2 Dopamine Receptor: Agonists; actives 0.084% (n = 360,000); activation, % (no concentration beside the values); D(2) dopamine receptor (Homo sapiens), P14416; DiscoveRx PathHunter D2 beta-arrestin, luminescence, 90 min; 100% = 57 uM dopamine signal; in the data active means activation above about 40%; inconclusive means between about 15% and that limit
#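 Agonist mode: compounds alone added to overnight-plated D2 PathHunter cells for 90 min at 37 C, with 57 uM final dopamine (EC100) defining full response. Beta-arrestin recruitment detected by chemiluminescent reagent, read after 1 h at ambient temperature.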
# * marks the source's active call; other numbers are inactive results; ? = inconclusive; · = not tested or not shown; ! = a repeat was not active. Compounds with a hit are over-represented: about 2.4% of the library has one in this group of screens.
SMILES,D2 PAM-1,D2 ag-1,D2 antag,D2 PAM-2,D2 ag-2
CCCN(C(=O)Cn1ncc2c1-c1ccccc1OC2)c1cccc(C)c1,·,-1,·,9,·
O=c1[nH]c(NCCCO)nc2c1C1(CCCC1)Cc1ccccc1-2,-19,1,17,-11,1
COCCc1ccc(OCC(O)CNC(C)C)cc1 (centres undefined),0,1,34*!,-4,-2
CC(C(=O)OCC(=O)c1ccc(Br)cc1)N1C(=O)C2C3C=CC(C3)C2C1=O (centres undefined),-1,2,-20,32*,-3
CCN(CC)C(=O)CSc1nnc2[nH]c(=O)cc(C)n12,·,·,·,0,·
CCOC(=O)c1[nH]ncc1CN1CCCC(C(=O)c2cc(Cl)ccc2OC)C1 (centres undefined),-6,1,73*,-27,0
COCCNc1nc(-c2cc3ccccc3o2)cs1,-10,-1,38*,-14,-2
C/C(=N\OCc1cccc(C(=O)O)c1)c1ccc(Cl)cc1,0,0,56*,8,-1
Cc1cccc(C(=O)OCC(=O)N2CCCCCC2)c1,-16,0,31*,11,0
CCOC(=O)c1c(C)c(-c2ccccc2)n(CC(=O)NCc2ccccc2)c1C,·,·,·,2,·
COc1cc(/C=C/C(=O)Nc2ccc3nc4n(c(=O)c3c2)CCCC4)cc(OC)c1OC,-1,-1,9,14,7
C/C(CC1(O)C(=O)N(Cc2ccccc2)c2ccccc21)=N\O (centres undefined),-14,0,25,-10,-2
Cc1ccccc1N1CCN(Cc2c[nH]c3ccccc23)CC1,-19,0,40*,-19,-4
O=C(NC1CC(=O)N(c2ccc(Cl)cc2)C1)c1ccc(S(=O)(=O)N2CCCC2)cc1 (centres undefined),·,0,·,19,·
CCN(Cc1ccccc1)S(=O)(=O)c1ccc(C(=O)Nc2nnc(-c3ccccc3OC)o2)cc1,-1,1,42*,-2,1
Cc1ccc(S(=O)(=O)N(C)c2ccc(C(=O)NCc3ccccn3)cc2)cc1,-7,0,57*,-12,2
O=C(Nc1nc2c(s1)CN(Cc1ccccc1)CC2)C1CCC1,-7,2,51*,-2,-1
COc1ccc2cc3cc(C(=O)NCCN4CCN(c5ccccc5F)CC4)oc3nc2c1,-38,15,38*,-19,5
COc1ccc(F)cc1C(=O)C1CCCN(Cc2cn(C)c3ccccc23)C1 (centres undefined),-16,0,78*,-14,-2
Cc1cc(OCC(=O)OCC(=O)N2CCc3ccccc3C2)ccc1Cl,1,0,24,36*,-2
COc1cccc(CNS(=O)(=O)c2ccc3c(c2)N(C(C)=O)CCO3)c1,-20,0,61*,-19,-3
Cc1ccc(C)c(OCCC(=O)NNC(=O)c2ccncc2)c1,-15,-1,43*,0,-2
COc1ccc(NC(=O)CN2CCN(c3ccc(F)cc3)CC2)cc1Cl,-20,1,5,-4,-3
Cc1cc(C(C)(C)C)ccc1OC(=O)C1=CC=CN2CCS(=O)(=O)N=C12,1,1,40*,7,-5
COc1ccccc1N1CCN(C(=O)CCc2c[nH]c3ccccc23)CC1,-1,0,45*,5,-5
SMILES,D2 PAM-1,D2 ag-1,D2 antag,D2 PAM-2,D2 ag-2
COc1ccc(CCN2C(=O)c3[nH]nc(-c4ccccc4O)c3C2c2cccc(Cl)c2)cc1 (centres undefined),91*,-1,-12,-4,12
O=C1N(CN2CCC3(CC2)OCCO3)c2ccccc2C12OCCCO2,-10,0,4,6,-3
Cc1ccc(C)c(Cn2c(=O)n(CCCCC(=O)NCc3ccc4c(c3)OCO4)c(=O)c3ccccc32)c1,·,1,·,·,·
Fc1ccccc1N1CCN(c2nnc(C(F)(F)F)c3nnn(Cc4ccccc4)c23)CC1,·,12,·,6,·
O=C(Cn1ccc([N+](=O)[O-])n1)N1CCc2ccccc21,3,0,2,-6,6
NS(=O)(=O)c1ccc(NC(=O)Cc2cccs2)cc1,-2,1,39*,-3,5
COc1cccc(C2=NS(=O)(=O)N(C)C(C(=O)Nc3cccc(O)c3)=C2)c1,·,0,·,-2,·
O=S(=O)(c1ccc(Cl)cc1)n1cccn1,-1,1,40*,-7,-2
CCOc1ccc2c(c1)c(=O)c(S(=O)(=O)c1ccc(Cl)cc1)cn2Cc1ccccc1C,·,1,·,-3,·
Cc1nn2c3c(cnc2c1-c1ccc(Cl)cc1)C(=O)CC(c1ccc(C(C)C)cc1)C3 (centres undefined),·,0,·,10,·
CCOC(=O)c1cccc(NC(=O)Cc2ccc(NC(=O)N3CCCCc4ccccc43)cc2)c1,·,0,·,-4,·
CC(=O)c1c(C)nc2nc(-c3ccccc3)nn2c1C,·,0,·,0,·
CCc1ccc(CN2CCCC(CNC(=O)c3cc(OC)cc(OC)c3)C2)cc1 (centres undefined),-25,-1,27,-21,-6
CCCCC(=O)Nc1ncc(S(=O)(=O)c2ccc([N+](=O)[O-])cc2)s1,-8,4,-6,4,?
COc1ccccc1N1CCN(C2CCCN(S(=O)(=O)c3cccc(Cl)c3)C2)CC1 (centres undefined),-49,-1,53*,-27,-3
COc1ccc(C(=O)NCc2ccccc2CN2CCCC2)cc1S(=O)(=O)N1CCOCC1,-17,0,45*,-23,-7
COc1ccc(CCNc2ncnc3onc(C)c23)c(OC)c1,·,0,·,-6,·
O=S1(=O)CC(O)C(NCCO)C1 (centres undefined),-2,1,-48,-2,1
O=C(NN=C1CCCC1)c1cc(-c2ccccc2)n[nH]1,0,·,·,5,-1
CCc1ccc(NC(=O)C2=CC(c3ccc4c(c3)OCO4)=NS(=O)(=O)N2C)cc1,·,1,·,-3,·
C/C(=N\Nc1ccc(S(=O)(=O)Nc2ccccc2)cc1[N+](=O)[O-])c1ccncc1,·,·,·,21,·
